# Most compounds without a hit are left out; they make up all but 3.3% or so of the library.
# Statin myotox sup: protects C2C12 myotubes from simvastatin toxicity; ATP luminescence, 48 h; scaled: DMSO 0, geranylgeraniol control 100; rescue of ATP level, % at 7.49 µM; 330,000 compounds, 0.78% hits;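 active means mean ATP rescue above about 67%, or every replicate alone reaching that limit, limit read from the data, passing the limit was not always enough; inconclusive means no clear call, values can overlap the other calls; inactive means mean under the limit and some replicate under it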;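 further: myotubes were challenged with 10 µM simvastatin during compound exposure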
# Wnt bcat act: activates Wnt/beta-catenin signaling in a reporter cell assay. 300,000 compounds, 1.2% hits. AID 743398. activation, % at 9.35 µM. activator, plate reader; in the data active means activation above about 30%, passing the limit was not always enough; inconclusive means no clear call, values can overlap the other calls;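 further: 0% = neutral control wells and 100% = positive control wells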
# MITF act: MITF TRPM1 promoter activation in melanoma cells. SK-MEL-5 TRPM1-promoter luciferase, 24 h; % of positive control, neutral wells = 0. activation, % at 12.5 µM. 300,000 compounds, 0.75% hits. AID 588334;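 active means mean activation of at least 80% with every replicate also reaching 80%; inconclusive means mean reaches 80% but some replicate falls short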;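 further: 0% = neutral control wells and 100% = parthenolide positive control wells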
# esBAF inh: inhibitors of esBAF chromatin remodeling in mouse ES cells; Bmi1-luciferase knock-in reporter, 24 h; 100% = twice the neutral-well signal; AID 602393; 350,000 compounds, 2% hits; reporter increase, % at 12.5 µM; in the data active means activation above about 40%; inconclusive means no clear call, values can overlap the other calls;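 further: 0% = median of the plate's neutral control wells and 100% = double that signal; a rise in the Bmi1 reporter signal indicates esBAF inhibition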
# FXN GAA850 act: increases GAA850 frataxin promoter reporter activity; HEK293 lucGAA850 FXN promoter luciferase reporter, 24 h; percent of 10 µM SAHA response; activation, % at 6 µM; 360,000 compounds, 0.56% hits; AID 540364;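 active means activation above the average of all compounds screened plus 3 SD, cutoff fixed separately per campaign, cut at about 7.5% in these data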;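 further: 0% = DMSO wells and 100% = 10 µM SAHA wells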
# esBAF Ring1 qPCR: confirmation of esBAF inhibitors: Ring1 de-repression in mouse ESCs. AID 743176. shares compounds with esBAF inh. 550 tested, under 10 active. mouse ESC E14, Ring1 mRNA RT-qPCR fold change. fold change at 33 µM;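 active means Ring1 gene expression raised more than 2-fold over untreated cells in both replicates at either tested dose; inconclusive means only one replicate above 2-fold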;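 further: Ring1 transcript normalised to actin housekeeping signal by TaqMan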
# Fgf4 repress: represses Fgf4 in mouse ESCs, confirming esBAF inhibition | mouse ESC E14, Fgf4 mRNA qPCR fold change; stronger effect = lower value | Fgf4 expression fold change at 33 µM | AID 743177 | shares compounds with esBAF inh | 550 compounds, 4% hits;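 active means Fgf4 expression under 0.8 fold of control in both repeat measurements at one or both tested doses; inconclusive means under 0.8 fold in just a single repeat measurement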;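 further: Fgf4 transcript normalised to actin in duplex TaqMan qPCR; cells exposed to compound for 24 h before lysis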
# Bmi1 derepress: confirmation of esBAF inhibitors: Bmi1 de-repression in mouse ESCs. fold change at 33 µM. 550 tested, under 10 active. mouse ESE14 ES cells, Bmi1 mRNA qPCR fold; stronger effect = higher value. AID 743180. shares compounds with esBAF inh;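 active means Bmi1 expression fold change above 6 at either tested concentration, seen in replicate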
# A549 tox SP: cytotoxicity in A549 cells; shares compounds with esBAF inh; plate reader; cell viability change % (negative = cytotoxic), % at 25 µM, hits read low; 550 tested, under 10 active; AID 743188; call rule not given here
# HepG2 cytotox SP: cytotoxicity in HepG2 cells; shares compounds with esBAF inh; plate reader; stronger effect = lower value; activity change, negative = inhibition, % at 25 µM; 550 compounds, 4% hits; AID 743189; in the data active means activity change below about -50%
# HEK293 cytotox SP: HEK293 cell cytotoxicity at single point; AID 743190; activity change, negative = inhibition, % at 25 µM, hits read low; plate reader; 550 compounds, 3% hits; shares compounds with esBAF inh; in the data active means activity change below about -38%, passing the limit was not always enough
# An asterisk follows results filed as active; ? = inconclusive; nt = not tested or not shown.
SMILES,Statin myotox sup,Wnt bcat act,MITF act,esBAF inh,FXN GAA850 act,esBAF Ring1 qPCR,Fgf4 repress,Bmi1 derepress,A549 tox SP,HepG2 cytotox SP,HEK293 cytotox SP
COC(=O)c1ccc2nc(Nc3nc4ccc(F)cc4s3)sc2c1,2.5,-13.9,-83.5,-44.1,-7.0,nt,nt,nt,nt,nt,nt
CO[C@H]1CN(C)C(=O)c2ccc(NC(C)=O)cc2OC[C@H](C)N(Cc2cncnc2)C[C@H]1C,1.5,nt,nt,2.2,nt,nt,nt,nt,nt,nt,nt
NC(=O)C1CCN(C(=O)c2cc3c(s2)CCCCC3)CC1,5.4,?,31.4,?,0.8,nt,nt,nt,nt,nt,nt
Nc1nc(SCc2ccccc2)c2ncn(C3CCCCC3)c2n1,-1.3,8.7,39.3,84.6*,7.5,0.993,0.78*,1.46,1.5,21.2,-10.0
O=c1c2ccccc2oc2cc(-c3ccc4cc[nH]c4c3)ccc12,-100.6,37.6*,129.2*,70.5*,5.5,1.32,0.921,1.61,-3.0,0.1,8.9
CO[C@H]1CN(C)C(=O)c2ccc(NC(C)=O)cc2OC[C@H](C)N(CC2CC2)C[C@H]1C,-3.4,nt,nt,4.2,nt,nt,nt,nt,nt,nt,nt
CO[C@@H]1CN(C)C(=O)c2ccc(NC(=O)C3CC3)cc2OC[C@H](C)N(Cc2cncnc2)C[C@H]1C,-12.8,nt,nt,6.9,nt,nt,nt,nt,nt,nt,nt
C[C@H](CO)N1C[C@H](C)[C@H](CN(C)C(=O)Cc2ccccn2)Oc2ncc(C#CC3CC3)cc2C1=O,-0.8,nt,nt,-1.6,nt,nt,nt,nt,nt,nt,nt
CN(C)c1ccc(C=Cc2nccc3ccccc23)cc1,2.6,3.3,nt,70.1*,nt,1.46,1.07,4.22,-47.7,-74.5*,-63.1*
O=C(Nc1ccc(-c2cnco2)cc1)c1ccc(F)cc1F,-5.5,38.7*,42.4,63.2*,5.5,1.13*,0.966,0.78,-2.0,-42.2,2.3
CC(=O)Nc1ccc2nc(SCC(=O)Nc3ccc(N4CCOCC4)c(Cl)c3)sc2c1,-1.7,?,nt,47.9*,0.6,0.766,0.857,1.42,-6.4,-9.9,-6.2
COc1ccc(NC(=O)Nc2ccc3c(c2)C(=O)N([C@H](C)CO)C[C@H](C)[C@H](CN(C)C(=O)CCC(F)(F)F)OCCCC[C@@H](C)O3)cc1,nt,nt,nt,1.3,nt,nt,nt,nt,nt,nt,nt
O=C(Nc1ccc(F)cc1)c1ccccc1F,11.1,22.2,81.7*,85.1*,5.5,1.3,1.03,1.58,-11.0,-3.4,-15.6
COc1cc2[nH]c(C(=O)N3CCc4ccccc43)cc2c(OC)c1OC,-19.9,19.1,42.7,58.1*,-0.4,0.939,1.15,2.14,4.1,0.9,-3.8
CCc1c(C(=O)OCc2ccccc2)[nH]c(C)c1C,1.6,0.3,59.4,53.1*,5.3,1.03,0.89,2.19,-4.6,-25.0,-6.1
CCN(CC)C(=O)OCc1c(-c2ccccc2)ncc2ccccc12,-31.5,?,101.6*,105.8*,5.4,0.924,?,1.96,-1.9,-1.8,-4.4
C[C@H](CO)N1C[C@H](C)[C@H](CN(C)C(=O)Cc2ccncc2)Oc2cc(C#CC3(O)CCCC3)ccc2S1(=O)=O,-6.5,nt,nt,1.3,nt,nt,nt,nt,nt,nt,nt
C[C@@H]1CN([C@@H](C)CO)C(=O)Cc2cc(NC(=O)Cc3ccccc3)ccc2O[C@H]1CN(C)Cc1ccc(C(F)(F)F)cc1,27.2,nt,nt,0.1,nt,nt,nt,nt,nt,nt,nt
COc1ccc(CCC(=O)N2CCc3ccccc32)cc1,nt,20.3,nt,62.8*,6.0,1.09,0.907,1.39,-4.6,-1.6,-11.2
C[C@@H]1CN([C@@H](C)CO)C(=O)c2cc(NC(=O)c3ccncc3)ccc2O[C@H]1CN(C)Cc1ccncc1,-1.9,nt,nt,4.6,nt,nt,nt,nt,nt,nt,nt
O=C(Nc1ccc2oc(-c3ccccc3)nc2c1)c1cccs1,-29.2,nt,70.6,77.6*,1.7,0.881,?,1.91,-8.4,-6.2,-15.4
C[C@@H]1CN([C@@H](C)CO)C(=O)c2cc(NS(=O)(=O)c3cn(C)cn3)ccc2O[C@H]1CN(C)S(=O)(=O)c1cccs1,0.1,nt,nt,3.0,nt,nt,nt,nt,nt,nt,nt
CC(C)NC(=O)N(C)C[C@@H]1Oc2ccc(NC(=O)CCC(F)(F)F)cc2C(=O)N([C@H](C)CO)C[C@H]1C,-0.9,nt,nt,-4.0,nt,nt,nt,nt,nt,nt,nt
COC(=O)c1ccc2[nH]c(C(C)(C)O)c(C)c2c1,3.4,19.6,74.9,56.8*,3.7,1.41,1,1.39,-0.8,-13.5,-3.6
CCCN1C[C@H](C)[C@@H](OC)CN(C)C(=O)c2cc(NC(=O)COC)ccc2OC[C@@H]1C,-15.2,nt,nt,-3.2,nt,nt,nt,nt,nt,nt,nt
O=C1CCCc2cc3c(ccc4ccccc43)cc21,0.6,-3.3,43.4,75.0*,4.0,0.845,0.815,1.2,-6.8,-38.7,16.0
C[C@@H]1CN([C@@H](C)CO)C(=O)Cc2cc(NC(=O)Cc3ccccc3)ccc2O[C@@H]1CN(C)C,16.3,nt,nt,0.1,nt,nt,nt,nt,nt,nt,nt
CS(=O)(=O)c1ccccc1C(=O)Nc1ccc(-c2nc3ccccc3[nH]2)cc1,-12.2,17.6,64.0,57.5*,3.6,1.15,1.38,2,-3.1,-17.9,5.6
